Active and inactive are the calls of the source.
Assays:
[1] = tested on: Plasmodium falciparum Sir2 (PF13_0152, Sir2A); test: Plasmodium falciparum Sir2A binding compounds – biochemical, small-molecule microarray, 635 nm fluorescence, primary screen (AID 1098); details: fluorescence 635 nm, higher = more signal;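 further: score merges spot fluorescence intensity with its signal-to-noise ratio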
[2] = probe aDKK1 binding to arrayed compounds – biochemical, biotinylated probe, 635/667 nm fluorescence, primary screen (AID 1099); details: small-molecule microarray, higher = more signal;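 further: score merges 667nm spot fluorescence with signal to noise across triplicate slides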
[3] = probe aCHRDL2 binding to arrayed compounds – biochemical, biotinylated probe, 635/667 nm fluorescence, primary screen (AID 1100); details: small-molecule microarray, higher = more signal
[4] = change in splice reporter luminescence, either direction, cell-based, HEK293, spliceosome inhibition project, primary screen (AID 1101); details: HEK293 splicing luciferase reporter, 24 h, higher = more signal, called active from +8 up or from −8 down;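 further: HEK293 cells carrying a splicing-competent luciferase reporter gene; test concentration not given here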
[5] = target: Fibroblast growth factor 10 (Homo sapiens) (UniProt O15520); test: compounds binding fibroblast growth factor 10 – biochemical, small-molecule microarray, 635 nm fluorescence, primary screen (AID 1102); details: FGF10 binding, fluorescence 635 nm, higher = more signal
[6] = tested on: glycogen synthase kinase-3 (GSK3A per assay name; protocol says GSK3B); test: compounds binding glycogen synthase kinase-3 – biochemical, small-molecule microarray, 635 nm fluorescence, GSK3A, primary screen (AID 1103); details: fluorescence 635 nm, higher = more signal; further: the record names both GSK3A and GSK3B
[7] = target: Epidermal growth factor receptor (Homo sapiens) (UniProt P00533); test: compounds binding epidermal growth factor receptor – biochemical, small-molecule microarray, 635 nm fluorescence, primary screen (AID 1104); details: EGFR binding, higher = more signal;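 further: score merges 667 nm emission intensity with spot signal to noise over triplicate slides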
[8] = target: Follistatin-related protein 3 (Homo sapiens) (UniProt O95633); test: compounds binding follistatin-related protein 3 – biochemical, small-molecule microarray, 635 nm fluorescence, primary screen (AID 1105); details: FSTL3 binding, higher = more signal;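 further: score merges emission near 667 nm and signal to noise per printed spot across three slides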
[9] = target: Dickkopf-related protein 1 (Homo sapiens) (UniProt O94907); test: small molecules binding DKK1 protein – biochemical, small-molecule microarray, 635 nm fluorescence scan, primary screen (AID 1106); details: higher = more signal;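 further: score merges emission near 667 nm with signal to noise over three replicate slides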
[10] = tested on: Inhibin beta A chain (activin A); test: small molecules binding activin A – biochemical, small-molecule microarray, 635 nm fluorescence scan, primary screen (AID 1107); details: INHBA, higher = more signal;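 further: mouse activin A protein probed at 4.33 µg/mL on printed slides; score merges bound-protein fluorescence near 667 nm with spot signal-to-noise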
[11] = tested on: Human papillomavirus type 1a protein E7 (residues 44-93); test: small molecules binding HPV E7 44-93 – biochemical, small-molecule microarray, residues 44-93, 635 nm fluorescence, primary screen (AID 1108); details: fluorescence 635 nm, higher = more signal;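 further: E7 fragment applied at 1 µg/mL in TBST for 1 h at 4 C; score combines spot fluorescence with its signal to noise ratio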
[12] = hepatitis C replication reporter changes, two-sided – Huh7 cells, luciferase reporter, HCV replication inhibitor project, primary screen (AID 1109); details: Huh7 HCV replicon luciferase reporter, 48 h; higher = more signal;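 further: huh7 hepatoma cells harbouring a luciferase neomycin HCV replicon reporter; luciferase luminescence as measure of HCV replicon replication; test concentration not given here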
[13] = target: Left-right determination factor 2 (Homo sapiens) (UniProt O00292); test: small molecules binding LEFTY2 protein – biochemical, small-molecule microarray, 635 nm fluorescence scan, primary screen (AID 1110); details: higher = more signal
[14] = target: Calmodulin-1 (Homo sapiens) (UniProt P0DP23); test: small molecules binding calmodulin-1 with EGTA – biochemical, small-molecule microarray, Cy5-labelled CALM1, profiling panel (AID 1111); details: Cy5-CALM1 binding fluorescence, higher = more signal;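 further: labelled calmodulin applied in Tris saline Tween buffer holding calcium plus EGTA and DTT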
[15] = target: Calmodulin-1 (Homo sapiens) (UniProt P0DP23); test: small molecules binding Ca-loaded calmodulin-1 – biochemical, small-molecule microarray, Cy5-labelled CALM1, plus calcium, artefact control for SMM control-protein annotation, profiling panel (AID 1112); details: Cy5-CALM1 binding fluorescence, higher = more signal;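 further: score merges spot fluorescence with signal to noise from triplicate slides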
[16] = probe aWnt5a binding to arrayed compounds – biochemical, biotinylated probe, 635/667 nm fluorescence, primary screen (AID 1113); details: small-molecule microarray, higher = more signal;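 further: score merges 667 nm fluorescence intensity with signal-to-noise per printed feature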
[17] = probe aShh binding to arrayed compounds – biochemical, biotinylated probe, 635/667 nm fluorescence, primary screen (AID 1114); details: small-molecule microarray, higher = more signal;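 further: probe is biotin-labelled aShh protein from a stem cell growth factor screen; measures binding of labelled protein to compounds printed on the slide; score merges feature fluorescence at 667 nm with signal-to-noise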
[18] = probe aNog binding to arrayed compounds – biochemical, biotinylated probe, 635/667 nm fluorescence, primary screen (AID 1115); details: small-molecule microarray, higher = more signal;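 further: probe is biotinylated aNog protein used at 0.15 µg/mL for 1 h at 4 C; z-score combines 667 nm fluorescence of each spot with its signal to noise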
[19] = target: Torsin-1A-interacting protein 1 (Homo sapiens) (UniProt Q5JTV8); test: compound microarray binding of lysate hLAP1 – cell lysate, small-molecule microarray, COS7 lysate, 635/667 nm fluorescence, primary screen (AID 1116); details: 635 nm fluorescence, higher = more signal
[20] = target: Alpha-bungarotoxin (Bungarus multicinctus) (UniProt P60615); test: compounds binding labelled alpha-BTX control protein – biochemical, small-molecule microarray, Alexa647 label, 635/667 nm fluorescence, artefact control for SMM control protein annotation, profiling panel (AID 1117); details: alpha-BTX-A647 binding fluorescence, higher = more signal
Chain of Alpha-bungarotoxin (Bungarus multicinctus) (P60615 whole entry, looked up): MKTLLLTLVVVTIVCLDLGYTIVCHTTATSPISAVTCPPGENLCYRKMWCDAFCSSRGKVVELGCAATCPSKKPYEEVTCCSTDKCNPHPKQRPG

Chain of Left-right determination factor 2 (Homo sapiens) (O00292 whole entry, looked up): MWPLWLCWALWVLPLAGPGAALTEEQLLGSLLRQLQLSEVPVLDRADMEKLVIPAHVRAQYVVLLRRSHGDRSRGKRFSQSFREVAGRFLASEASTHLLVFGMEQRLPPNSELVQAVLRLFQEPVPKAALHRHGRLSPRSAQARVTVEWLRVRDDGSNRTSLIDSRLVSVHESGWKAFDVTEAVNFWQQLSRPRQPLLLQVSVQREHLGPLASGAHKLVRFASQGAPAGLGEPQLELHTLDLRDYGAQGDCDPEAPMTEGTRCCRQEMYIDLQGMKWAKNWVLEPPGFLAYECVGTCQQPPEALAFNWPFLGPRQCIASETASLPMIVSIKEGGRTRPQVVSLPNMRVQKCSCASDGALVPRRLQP
Chain of Fibroblast growth factor 10 (Homo sapiens) (O15520 whole entry, looked up): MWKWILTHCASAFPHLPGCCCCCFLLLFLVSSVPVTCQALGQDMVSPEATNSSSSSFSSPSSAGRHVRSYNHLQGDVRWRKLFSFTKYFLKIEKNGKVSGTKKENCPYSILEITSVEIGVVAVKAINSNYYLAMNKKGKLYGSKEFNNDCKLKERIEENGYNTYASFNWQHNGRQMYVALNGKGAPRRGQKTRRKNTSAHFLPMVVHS
Chain of Torsin-1A-interacting protein 1 (Homo sapiens) (Q5JTV8 whole entry, looked up): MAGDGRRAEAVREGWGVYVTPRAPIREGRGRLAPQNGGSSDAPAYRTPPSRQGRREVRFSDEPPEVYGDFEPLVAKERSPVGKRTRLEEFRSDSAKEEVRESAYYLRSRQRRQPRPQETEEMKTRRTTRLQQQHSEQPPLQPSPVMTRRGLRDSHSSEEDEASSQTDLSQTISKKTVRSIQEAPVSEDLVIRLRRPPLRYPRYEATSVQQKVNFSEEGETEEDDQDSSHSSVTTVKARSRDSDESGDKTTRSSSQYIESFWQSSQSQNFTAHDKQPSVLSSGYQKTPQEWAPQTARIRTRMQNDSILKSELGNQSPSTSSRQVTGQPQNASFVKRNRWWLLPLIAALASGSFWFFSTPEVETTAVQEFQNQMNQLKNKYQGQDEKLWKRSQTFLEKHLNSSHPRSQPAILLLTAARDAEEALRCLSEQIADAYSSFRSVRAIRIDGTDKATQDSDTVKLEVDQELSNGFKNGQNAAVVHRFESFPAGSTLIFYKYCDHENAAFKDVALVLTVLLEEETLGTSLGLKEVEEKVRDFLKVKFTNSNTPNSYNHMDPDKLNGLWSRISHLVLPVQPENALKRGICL
Chain of Epidermal growth factor receptor (Homo sapiens) (P00533 whole entry, looked up): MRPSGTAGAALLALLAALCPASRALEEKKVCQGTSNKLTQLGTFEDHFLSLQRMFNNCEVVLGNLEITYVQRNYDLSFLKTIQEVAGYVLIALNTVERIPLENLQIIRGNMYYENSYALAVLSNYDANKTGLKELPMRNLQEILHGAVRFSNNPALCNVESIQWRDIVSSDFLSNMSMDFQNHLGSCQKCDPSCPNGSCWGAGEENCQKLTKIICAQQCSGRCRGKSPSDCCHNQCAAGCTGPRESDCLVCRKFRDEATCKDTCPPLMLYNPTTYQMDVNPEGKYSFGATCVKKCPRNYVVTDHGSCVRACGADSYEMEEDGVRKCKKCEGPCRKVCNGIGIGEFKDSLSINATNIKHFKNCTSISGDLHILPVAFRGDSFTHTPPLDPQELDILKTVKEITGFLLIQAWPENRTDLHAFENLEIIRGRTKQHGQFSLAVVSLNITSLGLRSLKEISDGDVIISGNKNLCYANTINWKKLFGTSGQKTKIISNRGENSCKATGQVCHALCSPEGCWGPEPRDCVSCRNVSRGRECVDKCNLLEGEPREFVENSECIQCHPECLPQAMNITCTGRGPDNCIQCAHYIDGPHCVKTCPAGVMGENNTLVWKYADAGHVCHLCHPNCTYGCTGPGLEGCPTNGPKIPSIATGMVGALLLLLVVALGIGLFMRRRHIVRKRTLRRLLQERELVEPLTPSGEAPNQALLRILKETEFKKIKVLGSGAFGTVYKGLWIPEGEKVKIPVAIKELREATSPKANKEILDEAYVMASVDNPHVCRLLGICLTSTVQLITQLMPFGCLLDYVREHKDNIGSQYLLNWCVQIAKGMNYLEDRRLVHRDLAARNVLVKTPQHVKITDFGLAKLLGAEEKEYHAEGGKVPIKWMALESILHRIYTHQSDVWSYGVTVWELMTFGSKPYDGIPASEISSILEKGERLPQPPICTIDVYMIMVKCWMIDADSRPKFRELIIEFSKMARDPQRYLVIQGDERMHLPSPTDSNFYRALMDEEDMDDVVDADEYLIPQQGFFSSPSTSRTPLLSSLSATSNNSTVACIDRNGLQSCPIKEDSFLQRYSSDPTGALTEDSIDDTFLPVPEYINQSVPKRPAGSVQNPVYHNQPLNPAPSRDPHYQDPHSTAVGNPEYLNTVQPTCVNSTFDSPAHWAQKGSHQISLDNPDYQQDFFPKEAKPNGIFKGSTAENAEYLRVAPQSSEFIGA
Chain of Dickkopf-related protein 1 (Homo sapiens) (O94907 whole entry, looked up): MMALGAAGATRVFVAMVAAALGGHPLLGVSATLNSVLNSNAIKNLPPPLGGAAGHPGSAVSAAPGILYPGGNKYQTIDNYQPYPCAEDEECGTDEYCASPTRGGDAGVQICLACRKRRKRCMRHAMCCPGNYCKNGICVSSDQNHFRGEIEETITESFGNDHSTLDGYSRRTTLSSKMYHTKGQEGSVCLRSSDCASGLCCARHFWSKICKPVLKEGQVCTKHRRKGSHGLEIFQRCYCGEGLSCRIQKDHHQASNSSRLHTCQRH
Chain of Follistatin-related protein 3 (Homo sapiens) (O95633 whole entry, looked up): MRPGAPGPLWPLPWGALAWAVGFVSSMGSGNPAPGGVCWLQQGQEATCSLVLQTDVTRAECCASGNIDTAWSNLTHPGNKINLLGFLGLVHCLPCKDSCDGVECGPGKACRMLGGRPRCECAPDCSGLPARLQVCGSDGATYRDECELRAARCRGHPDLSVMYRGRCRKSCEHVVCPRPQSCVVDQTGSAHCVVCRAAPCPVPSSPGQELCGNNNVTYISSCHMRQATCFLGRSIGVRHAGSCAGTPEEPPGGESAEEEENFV

SMILES	composite z-score [1]	composite z-score [2]	composite z-score [3]	z-score [4]	composite z-score [5]	composite z-score [6]	composite z-score [7]	composite z-score [8]	composite z-score [9]	composite z-score [10]	composite z-score [11]	z-score [12]	composite z-score [13]	composite z-score [14]	composite z-score [15]	composite z-score [16]	composite z-score [17]	composite z-score [18]	composite z-score [19]	composite z-score [20]
CO[C@@H]1COC(=O)[C@H](COCc2ccccc2)NC(=O)CC=C[C@@H](C)[C@H](OC)COC(=O)[C@H](COCc2ccccc2)NC(=O)CC=C[C@H]1C	-0.23	-0.466	-0.942	-0.923 (inactive)	0.168	0.376	0.48	0.424	0.96	1.51	-0.417	-0.0527	0.644	-0.409	-1.01	-0.0927	-0.0626	-0.349	-0.217	-0.774
CO[C@]12C=C(Br)[C@@H](C[C@@H]1c1ccccc1)[C@@]1(CO1)C2=O	0.165	-0.301	-0.708	-0.0249 (inactive)	0.342	0.497	0.496	0.615	0.791	0.737	-0.468	-2.97	0.36	-0.264	-0.533	-0.0125	-0.0146	0.0256	-0.161	-0.3
Cc1ccc(S[C@]2(C(=O)NCCN3CCOCC3)CC(=O)N(C3Cc4ccccc4C3)[C@@H]2c2ccc(CO)cc2I)cc1	1.84	0.696	1.18	-1.16 (inactive)	-0.303	-0.909	-1.65	-0.359	-0.408	0.72	0.0913	-1.69	-1.71	-0.0071	-0.0474	0.0718	-0.0553	0.79	0.0697	1.74
Cc1ccc(S[C@]2(C(=O)O)CC(=O)N(Cc3cc(C(F)(F)F)cc(C(F)(F)F)c3)[C@@H]2c2ccc(CO)cc2I)cc1	1.3	0.483	1.16	-1.48 (inactive)	-0.458	-1.13	-1.65	-1.07	-1.38	0.645	-0.0997	-1.39	-2.05	-0.279	0.74	-0.0824	0.0767	0.181	0.598	-0.206
O=C1O[C@@H](c2ccccc2)[C@@H](c2ccccc2)N2[C@@H](c3ccc(O)cc3)[C@]3(C(=O)Nc4ccc(C#CC5(O)CCCCCC5)cc43)[C@@H](C(=O)Nc3nc4ccccc4s3)[C@H]12	0.864	0.051	0.546	0.179 (inactive)	0.869	1.34	0.736	1.39	0.892	0.644	-0.423	-0.56	0.494	0.395	0.253	0.245	-0.35	1.15	1.18	1.91
COCCOC(=O)N1C(=O)[C@@]2(c3cc(C#CC4(O)CCCCCC4)ccc31)[C@H](C(=O)N1CCCCCCC1)[C@H]1C(=O)O[C@H](c3ccccc3)[C@H](c3ccccc3)N1[C@@H]2c1ccc(O)cc1	1.26	2.22	1.55	-0.0148 (inactive)	0.808	1.11	0.251	1.34	0.716	1.89	0.554	-0.937	0.333	1.31	0.639	0.629	1.9	2.13	3.24	1.73
COC(=O)C[C@H]1O[C@]2(C(=O)N(C)c3ccccc32)[C@@H](C)[C@@H]1[Si](C)(C)c1ccc(OC)cc1	0.377	-0.198	-0.514	-1.78 (inactive)	1.29	0.637	0.309	0.558	0.344	-0.27	0.353	-2	1.02	0.0348	-0.327	0.0502	-0.271	-0.141	0.335	0.449
COCCOC(=O)N1C(=O)[C@@]2(c3cc(C#CC4=CCCCC4)ccc31)[C@H](C(=O)NC[C@H](O)c1ccccc1)[C@H]1C(=O)O[C@H](c3ccccc3)[C@H](c3ccccc3)N1[C@@H]2c1ccc(OCCO)cc1	0.915	-0.18	0.226	-0.718 (inactive)	1.29	1.28	0.483	1.37	0.817	0.49	1.41	-2.08	0.537	0.774	-0.206	0.0115	-0.279	0.165	1	1.28
CCCC[C@@H]1C[C@H]1[C@@H](NC(=O)c1ccccc1)c1ccccc1C(F)(F)F	1.15	0.526	1.05	-0.261 (inactive)	0.0165	0.415	-0.279	-0.0027	-0.521	0.616	1.38	-0.696	-0.641	1.04	1.09	-0.127	0.204	1.39	1.06	1.61
Cc1ccc(S[C@]2(C(=O)NCCCN(C)C)CC(=O)N(C3CCCCC3)[C@@H]2c2ccc(CO)cc2I)cc1	-0.939	0.956	1.14	-1.31 (inactive)	-0.582	0.219	-1	-0.593	-0.256	1.14	-1.32	-3.67	-0.848	-0.454	0.49	-0.0455	0.173	0.134	0.123	-0.693
